High-throughput results: PubChem, several laboratories
GLD-1 TGE inh = GLD-1-TGE RNA interaction inhibition (C. elegans). actives 0.44% (n = 320,000). Q17339. purified GLD-1 + fluorescein TGE RNA, fluorescence polarization. inhibition, % at 5.96 µM;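 active means percent inhibition above a per-plate cutoff, the plate mean of test compounds plus 3 SD, cut at about 30% in these data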;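 further: 0% = DMSO wells with GLD-1 and probe and 100% = wells lacking GLD-1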
MEX-5 binding = C. elegans MEX-5 TCR-2 RNA binding activity. Q9XUB2. MEX-5/FITC-TCR2 RNA binding, fluorescence polarization; stronger effect = lower value. activity score (negative = inhibition of binding), % at 10 µM. actives 0.38% (n = 300,000). AID 1832;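 active means inhibition past about -25% in most replicates, and total fluorescence under double the plate's negative control median, limit read from the data; inconclusive means replicates evenly split on the limit, or fluorescence at least double controls; inactive means too little inhibition in most replicates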;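 further: 0% = DMSO and -100% = 5 µM competing unlabeled TCR2 RNA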
BCLXL inh = inhibitors of human Bcl-xL. AID 2129. GST-Bcl-xL / FITC-Bim BH3 peptide fluorescence polarization. actives 0.7% (n = 320,000). Q07817. inhibition, % at 10.9 µM;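 active means inhibition above the mean of all tested compounds plus 3 SD, cutoff set per campaign, cut at about 30% in these data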;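 further: 0% = DMSO wells and 100% = unlabeled Bim-BH3 peptide competitor; inhibitors lower millipolarization by displacing the labeled peptide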
Target sequence (Q07817 whole entry, looked up): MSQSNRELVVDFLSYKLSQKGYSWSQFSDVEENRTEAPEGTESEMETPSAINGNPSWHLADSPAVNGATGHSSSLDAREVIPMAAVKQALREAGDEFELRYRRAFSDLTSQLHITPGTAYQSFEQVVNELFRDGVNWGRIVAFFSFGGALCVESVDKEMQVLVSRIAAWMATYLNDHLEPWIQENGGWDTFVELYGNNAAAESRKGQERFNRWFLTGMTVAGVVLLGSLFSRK
eLon inh = E. coli protease La inhibition; AID 602123; purified E. coli Lon protease, fluorescence polarization; inhibition, % at 7.94 µM; P0A9M0; actives 0.42% (n = 360,000); in the data active means inhibition above about 13%, passing the limit was not always enough;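 further: 0% = enzyme with probe and DMSO and 100% = no enzyme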
EBV gp42 block = EBV gp42 inhibition. actives 0.42% (n = 220,000). AID 1085. inhibition, % (tested at 21.74 µM). Q1HVG2. Fluorescence polarization binding assay, mP read-out; in the data active means inhibition above about 50%
Target sequence (Q1HVG2 whole entry, looked up): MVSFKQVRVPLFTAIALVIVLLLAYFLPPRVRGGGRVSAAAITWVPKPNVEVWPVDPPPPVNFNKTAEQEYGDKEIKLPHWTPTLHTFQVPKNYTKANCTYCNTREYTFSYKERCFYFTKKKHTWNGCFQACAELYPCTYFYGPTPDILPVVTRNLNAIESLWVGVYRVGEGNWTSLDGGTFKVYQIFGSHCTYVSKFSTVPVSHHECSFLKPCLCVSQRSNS
Numbers without * were called inactive; i = inactive; ? = inconclusive; / = no result given. Compounds with a hit are over-represented: about 1.3% of the library has one in this group of screens.

SMILES	GLD-1 TGE inh	MEX-5 binding	BCLXL inh	eLon inh	EBV gp42 block
Cc1nc2ccc(NC(=O)NC(=O)c3c(Cl)cccc3Cl)cc2o1	2	1	43*	5	-6
Cc1ccc(C)n1-c1cccc(C(=O)O)c1	14	-93*	26	/	17
CCOC(=O)C1CCN(C(=O)C(C)c2ccc([N+](=O)[O-])cc2)CC1 (stereo unspecified)	0	1	1	-6	2
COC(=O)c1ccc(-n2c(C)ccc2-c2ccccc2)cc1	-3	0	-4	0	-25
O=C1/C(=C/c2ccccc2)Nc2ccccc21	-52	4	64*	0	-22
O=C1/C(=C/c2cccc(F)c2)Oc2cc(O)ccc21	70*	?	75*	-46	/
COC(=O)CCCC1=CC2=CC(=O)C(C)(OC(=O)CCc3ccccc3)C(=O)C2=CO1 (stereo unspecified)	48*	-18	46*	3	15
Oc1cc2c(cc1O)[C@H]1c3ccc(O)c(O)c3OC[C@@]1(O)C2	24	/	28	0	/
Cc1nc2cc(C)c(C)cc2s1	1	2	0	7	-8
O=S(=O)(Nc1cc2nc3ccccc3nc2n1Cc1ccccc1)c1ccc(Cl)cc1	40*	1	30	-104	121*
O=C(O)C1CC(Br)C(Br)CC1C(=O)O (stereo unspecified)	/	/	/	-2	/
CCN(CC)CCNC(=O)c1ccc(NC(=O)c2cccc(S(=O)(=O)N(C)C3CCCCC3)c2)cc1	/	/	/	-8	/
N#C/C(=C\C=C\c1ccccc1)c1nc(-c2ccc3c(c2)OCO3)cs1	-4	-6	3	-34	156*
CCOC(=O)c1c(-c2ccc(C)o2)csc1NC(=S)NC(=O)c1cccs1	14	-34*	10	0	-15
CCOC(=O)c1c(-c2ccc(C)o2)csc1NC(=S)NC(=O)c1ccccc1Br	6	-2	4	-2	-6
COc1cc2c(cc1OC)CN(c1ccc3ccccc3n1)CC2	-10	-3	-5	-3	/
C/C(N)=C(/C#N)C(=O)CSc1ncnc2ccccc12	-23	-39*	-2	-14	-9
CC1CCCN(S(=O)(=O)c2ccc(NC(=O)C3CC(=O)N(c4ccccc4)C3)cc2)C1 (stereo unspecified)	-10	-2	0	-5	/
Cc1ccccc1/C=N/N1CCN(c2ccccc2)CC1	-1	-1	9	0	1
CCN(C(=O)CSc1nc2cc(S(=O)(=O)N(CC)CC)ccc2n1CC)C1CCS(=O)(=O)C1 (stereo unspecified)	3	1	0	-1	/
COc1ccc(N=Cc2nc(-c3ccco3)oc2O)cc1	1	-3	0	6	-9
O=C1NN(c2cccc(Br)c2)C(=O)/C1=C/c1ccc(-c2cc([N+](=O)[O-])ccc2O)o1	4	-1	10	-3	101*
O=C(NCCCc1ccccc1)c1cc(COc2ccc(F)cc2Cl)on1	14	-2	35*	3	/
Cc1ccccc1N(CC(=O)N/N=C/c1cc(Br)c(C)o1)S(C)(=O)=O	-4	1	2	6	-3
CCN(CC)C(=O)[C@H]1CC(CC(=O)NCCN2CCOCC2)C(=O)N2CCc3c([nH]c4ccc(OC)cc34)[C@]12C (stereo partly specified)	/	/	/	-3	/
SMILES	GLD-1 TGE inh	MEX-5 binding	BCLXL inh	eLon inh	EBV gp42 block
CCCn1c(O)c(CN2CCCCC2)c(C)c(C#N)c1=O	23	-51*	24	5	-4
CCOC(=O)c1sc2nc3c(SCCC(=O)O)cc(C(=O)c4cc(OC)ccc4O)cn3c(=O)c2c1C	/	0	/	-20	79*
Oc1c(C=Nc2cccc3cccnc23)sc2ccccc12	-152	4	80*	/	-17
COC(=O)CCC(=O)OC1(C)C(=O)C2=CN(C3CCCC3)C(c3ccc(OC)cc3)=CC2=C(Br)C1=O (stereo unspecified)	22	-1	34*	0	20
Cn1c(=O)c2[nH]c(N=NN3CCCCC3)nc2n(C)c1=O	/	/	/	-4	/
CCOC(=O)N1CC=C2C(C#N)=C(N)C(C#N)(C#N)[C@H](c3ccc(OC(C)C)c(OCC)c3)[C@H]2C1	1	-6	7	-25	3
COc1ccc(N2C(=O)c3ccccc3C2O)cc1 (stereo unspecified)	9	3	4	-9	/
Cc1ccc(/C=C2\Sc3ccccc3C2=O)s1	-18	-2	3	-31	94*
CC(C)c1cc(C(=O)NCCc2ccccc2)no1	-3	0	4	9	-5
CN(C)S(=O)(=O)Nc1ccc(Cc2ccncc2)cc1	/	/	/	-6	/
Cc1ccc(-c2ccc(/C=C(\C#N)C(=O)Nc3cc(C)nn3-c3ccccc3)o2)cc1	120*	?	123*	/	120*
Cc1ccc(S(=O)(=O)NCCC(=O)N2CCOCC2)cc1C	0	1	2	-17	/
CCN(CC)CCCN1C=C2C(=O)C(C)(OC(=O)CCC(=O)OC)C(=O)C(Br)=C2C=C1c1ccc(OC)cc1 (stereo unspecified)	14	-11	31*	-28	/
O=C(CCCC(=O)N/N=C\c1ccccn1)N/N=C\c1ccccn1	6	-4	0	-7	-6
CN(CCO)c1nc(N)c(C#N)c(CC#N)c1C#N	3	-9	10	0	-6
O=c1[nH]n(-c2ncnc3c2cnn3-c2ccccc2)c(=O)c2ccccc12	6	-39*	8	3	-8
O=C(O)c1ccccc1S	/	/	/	/	-3
CC(=O)Nc1ccc(NC(=O)[C@@H](NC(=O)N2C[C@H]3C[C@@H](C2)c2cccc(=O)n2C3)C(C)C)cc1	5	1	0	-7	/
O=C(NCc1ccccc1)c1ccc2nc(-c3ccco3)c(-c3ccco3)nc2c1	15	-1	46*	5	2
Cc1ccc(OCC(=O)OCC(=O)c2cccc([N+](=O)[O-])c2)cc1C	2	0	3	-6	/
Oc1[nH]c2ccc(Br)cc2c1N=Nc1ccc(F)cc1	107*	?	183*	3	/
Cc1occc1C(=O)N/N=C/C1=C(N2CCOCC2)C(=C\c2ccc(Cl)cc2Cl)/CC1	9	-54*	-2	-8	-17
CCCN(C(=O)COC(=O)c1[nH]c(C)c(C(=O)OC)c1C)c1c(N)n(Cc2ccccc2)c(=O)[nH]c1=O	-7	6	-14	-26	/
O=C(CC1C(=O)NCCN1C(=O)Nc1ccc(F)cc1)Nc1ccc(F)cc1 (stereo unspecified)	0	-1	0	-2	-19
CCOC(=O)C1=C(CSc2nc3c(cc2C#N)CN(C)CC3)OC(N)=C(C#N)C1c1ccc(Cl)cc1 (stereo unspecified)	33*	1	40*	-20	-15
N=C1/C(=C\c2coc3ccc(O)cc3c2=O)C(=O)N=C2SC=CN12	55*	?	61*	-233	33
CC(C)CC(N)c1csc(Nc2cnccn2)n1 (stereo unspecified)	/	/	/	-5	/
Cc1[nH]c2ccccc2c1/C=N/NC(=S)NC(C)C	-16	-26*	-3	-32	2
COC(=O)c1ccc(=O)c2nc3/c(=C/O)c(O)cc(=O)c3[nH]c12	4	/	90*	-2	98*
